{"source": "the supplement of paper PMC10338343", "note": "± gives the standard deviation. In all, about 3,700 sequences were measured (“pre-steady-state target cleavage rate”: median about 0.02, highest 2% from about 0.23 on). The sample as a whole holds a higher share of the highest values than the screen did."}
{"system": "MILI (PIWIL2) piRISC loaded with Kctd7 piRNA (26 nt)", "experiment": "pre-steady-state target cleavage rate (min^-1); MIWI and MILI are mouse PIWI proteins and EfPiwi is from a freshwater sponge; tags in brackets are library labels; higher = faster piRNA-guided slicing of the target", "conditions": "guide: Kctd7 piRNA 5'p-UGUUAAUCUCUCAGAGAAGGUGACAG; auxiliary factor: 500 nM mouse GTSF1", "procedure": "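Cleave-'n-Seq: a library of target RNAs (target site embedded in constant flanks, ACAGCATTCCGCGTTAGTGATATCCG... 5' flank; DNA-blocked outside the site) at 0.1 nM was incubated with 1 nM active mouse MILI or MIWI piRISC (synthetic 5'-monophosphorylated piRNA guide) with or without 500 nM mouse GTSF1 at 33 °C for 1 min to 16 h. Uncleaved targets were sequenced and normalised to non-target controls, and the pooled three trials were fitted to a burst-and-steady-state model to give the pre-steady-state cleavage rate (min^-1; k3 is constrained to at most 1e-4). Sequence is the target site only; target names encode pairing extent (gX:gY) and contiguous / 1-mismatch / 2-mismatch / bulge geometry. Fits with R² ≤ 0 are excluded.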"}
{"sequence": "UAGUGACAGACCUUGUCUGACAGAUUAACA", "pre-steady-state target cleavage rate": "0.0121 ± 0.0036"}
{"sequence": "UAGUGAGUCACCUUCUCUGAGAGAUUUUCA", "pre-steady-state target cleavage rate": "0.145 ± 0.044"}
{"sequence": "UAGUGAGUGACCUUCUCUGAGACAUUAACA", "pre-steady-state target cleavage rate": "0.0267 ± 0.0076"}
{"sequence": "UAGUGACACACCUUCUCUGAGAGAUCAACA", "pre-steady-state target cleavage rate": "0.0804 ± 0.024"}
{"sequence": "UAGUGACACAGGAUCUCUGAGAGAUAUUGA", "pre-steady-state target cleavage rate": "< 0.0001"}
{"sequence": "UAGUGAGUCACCUUCUGCUGAGAGAUUAACA", "pre-steady-state target cleavage rate": "0.264 ± 0.058"}
{"sequence": "UAGUGACACACCUUCUCAGAGAGAUUAUGA", "pre-steady-state target cleavage rate": "0.0269 ± 0.01"}
{"sequence": "UAGUGACAGACCUUCUGUGAGAGAUUAACA", "pre-steady-state target cleavage rate": "0.087 ± 0.012"}
{"sequence": "UAGUCUGUCACCUUCAUCUGAGAGAUUAACA", "pre-steady-state target cleavage rate": "0.204 ± 0.052"}
{"sequence": "UAGUGACACACCUUCUCUCAGAGAUUAUGA", "pre-steady-state target cleavage rate": "0.00858 ± 0.0045"}
{"sequence": "UAGUGAGUCACCUUCUGUGUGAGAUUAACA", "pre-steady-state target cleavage rate": "0.0434 ± 0.0067"}
{"sequence": "UAGUGAGUCACCUUCUCUGAGAGAGUAACA", "pre-steady-state target cleavage rate": "0.239 ± 0.063"}
{"sequence": "UAGUGAGGUCACCUUCUCUGAGAGAUUAACA", "pre-steady-state target cleavage rate": "0.242 ± 0.016"}
{"sequence": "UAGUGACAGUGCUUCUCUGAGACAUAAACA", "pre-steady-state target cleavage rate": "< 0.0001"}
{"sequence": "UAGUCUCUCACCUUGUCUGAGAGAUUAACA", "pre-steady-state target cleavage rate": "0.0068 ± 0.0039"}
{"sequence": "UAGUCUGUCACCUUCUCUGAGAGAGUAACA", "pre-steady-state target cleavage rate": "0.245 ± 0.033"}
{"sequence": "UAGUCCUGUCACCUUCUCUGAGAGAUUAACA", "pre-steady-state target cleavage rate": "0.275 ± 0.026"}
{"sequence": "UAGUAUGUCACCUUCUCUGAGAGAUUAACA", "pre-steady-state target cleavage rate": "0.211 ± 0.019"}
{"sequence": "UAGUGUGUCACCUACUCUGAGAGAUUUUGA", "pre-steady-state target cleavage rate": "0.0414 ± 0.016"}
{"sequence": "UAGUGUGUCACCUUCUCAGAGACAUUAACA", "pre-steady-state target cleavage rate": "0.117 ± 0.025"}
{"sequence": "UAGUGACAGACGUACUCUGAGAGAUUAACA", "pre-steady-state target cleavage rate": "0.014 ± 0.0034"}
{"sequence": "UAGUGACAGUCCUUCUCUGAGAGAUUACCA", "pre-steady-state target cleavage rate": "0.00831 ± 0.0032"}
{"sequence": "UAGUGAGUCAGCUUCUCUGAGAGAUUAACA", "pre-steady-state target cleavage rate": "0.158 ± 0.013"}
{"sequence": "UAGUGACAGUGGAAGACUGACAGAUUUACA", "pre-steady-state target cleavage rate": "< 0.0001"}
{"sequence": "UAGUGAGUACCUUCUCUGAGAGAUUAACA", "pre-steady-state target cleavage rate": "0.113 ± 0.014"}
{"sequence": "UAGUCUGUCACCUUCUUGAGAGAUUAACA", "pre-steady-state target cleavage rate": "0.07 ± 0.023"}
{"sequence": "UAGUGACACACCUUCUGAGAGAGAUUAUGA", "pre-steady-state target cleavage rate": "0.0134 ± 0.0078"}
{"sequence": "UAGUGUGUCAGGUUCUCUGAGAGAUUAUGA", "pre-steady-state target cleavage rate": "0.00789 ± 0.0035"}
{"sequence": "UAGUGAGUCACCUUCUCUGAGAGUAAAACA", "pre-steady-state target cleavage rate": "0.14 ± 0.045"}
{"sequence": "UAGUGAGUCACCUUCACUGACAGAUUAACA", "pre-steady-state target cleavage rate": "0.0411 ± 0.013"}
{"sequence": "UAGUGUGUCACCUUCUCUGAGAGAUUAACG [g2:g25:cont:t1G]", "pre-steady-state target cleavage rate": "0.267 ± 0.02"}
{"sequence": "UAGUGUGUCACCUUCUCUGAGAGAUUAACU [g2:g25:cont:t1U]", "pre-steady-state target cleavage rate": "0.187 ± 0.015"}
{"sequence": "UAGUGACACACCUUCUCUGAGAGAUAUUCA", "pre-steady-state target cleavage rate": "0.0197 ± 0.0083"}
{"sequence": "UAGUCACACACCUUCUCUGAGAGAUUAACA", "pre-steady-state target cleavage rate": "0.168 ± 0.011"}
{"sequence": "UAGUGUGUCUCCUUCUCUGAGACAUUAACA", "pre-steady-state target cleavage rate": "0.00482 ± 0.0038"}
{"sequence": "UAGUCUGUCAGCUUCACUGAGAGAUUAACA", "pre-steady-state target cleavage rate": "0.0681 ± 0.0072"}
{"sequence": "UAGUGUGUCACCUACUCUGAGAGAUUUACA", "pre-steady-state target cleavage rate": "0.25 ± 0.052"}
{"sequence": "UAGUCUGUCUCCUUCUCUGAGAGAUUAUGA", "pre-steady-state target cleavage rate": "0.0111 ± 0.0041"}
{"sequence": "UAGUGACUCACCUUCUCUGAGAGAUUCACA", "pre-steady-state target cleavage rate": "0.314 ± 0.091"}
{"sequence": "UAGUGUGUCACCUUCUCUGAGAGAUUAACA [g2:g25:cont:t1A]", "pre-steady-state target cleavage rate": "0.216 ± 0.015"}
{"sequence": "UAGUGACAGACCUUCUCUGAGAAAUUAACA", "pre-steady-state target cleavage rate": "0.0522 ± 0.015"}
{"sequence": "UAGUGACUCACCUUGUCUGAGACAUUAACA", "pre-steady-state target cleavage rate": "0.0647 ± 0.011"}
{"sequence": "UAGUCUGUCACCUUGUCUGAGAGAUUAACA", "pre-steady-state target cleavage rate": "0.133 ± 0.016"}
{"sequence": "UAGUGUGUCACCUUCUCUGAGAGUUAACA", "pre-steady-state target cleavage rate": "0.194 ± 0.055"}
{"sequence": "UAGUCUGUCACCUCUCUCUGAGAGAUUAACA", "pre-steady-state target cleavage rate": "0.164 ± 0.015"}
{"sequence": "UAGUCUGUCACCUUCUCUGAGAGAUUGAACA", "pre-steady-state target cleavage rate": "0.214 ± 0.029"}
{"sequence": "UAGUGUGUCACCUACUCUGAGAGAUUAUGA", "pre-steady-state target cleavage rate": "0.0343 ± 0.015"}
{"sequence": "UAGUCUGUCACCUUCUCUGAGAGUUAACA", "pre-steady-state target cleavage rate": "0.278 ± 0.082"}
{"sequence": "UAGUGAGUCACCUUCUCUGAGAGUUAAACA", "pre-steady-state target cleavage rate": "0.297 ± 0.086"}
{"sequence": "UAGUGACAGUCCUUGUGUGAGAGAUUAACA", "pre-steady-state target cleavage rate": "0.0291 ± 0.0078"}
{"sequence": "UAGUGUGUCACCUUGUCUGAGAGAUUAACA", "pre-steady-state target cleavage rate": "0.134 ± 0.021"}
{"sequence": "UAGUCUGUCACCUUCUCUGAGAGAUAUAACA", "pre-steady-state target cleavage rate": "0.235 ± 0.03"}
{"sequence": "UAGUGUGUCACCUUCUCUGAGAGCAUUAACA", "pre-steady-state target cleavage rate": "0.17 ± 0.022"}
{"sequence": "UAGUGAGUCACCUUCUCUCUGAGAUUAACA", "pre-steady-state target cleavage rate": "0.0118 ± 0.0043"}
{"sequence": "UAGUGACACUCCUUCUCUGAGUGAUUAACA", "pre-steady-state target cleavage rate": "0.00415 ± 0.0032"}
{"sequence": "UAGUGACACCACCUUCUCUGAGAGAUUAACA", "pre-steady-state target cleavage rate": "0.184 ± 0.017"}
{"sequence": "UAGUGACUCACCUUCUCUGAGAGAUUCAACA", "pre-steady-state target cleavage rate": "0.221 ± 0.035"}
{"sequence": "UAGUGACUCACCUUCUCUGAGAGCUUAACA", "pre-steady-state target cleavage rate": "0.156 ± 0.022"}
{"sequence": "UAGUCUGUCACCUUCUCUGAGAGACUAACA", "pre-steady-state target cleavage rate": "0.149 ± 0.027"}
{"sequence": "UAGUCUGUCACCUUCUCUCUGAGAUUAACA", "pre-steady-state target cleavage rate": "0.00967 ± 0.0028"}
{"sequence": "UAGUGAGUCACCUUCUCUGAGAGAUUAAAA", "pre-steady-state target cleavage rate": "0.135 ± 0.037"}
{"sequence": "UAGUGAGUCACCUUCUCUGAGAGUAUAACA", "pre-steady-state target cleavage rate": "0.144 ± 0.057"}
{"sequence": "UAGUGACAGUCCUUCUCUAAGAGAUUAACA", "pre-steady-state target cleavage rate": "0.0523 ± 0.012"}
{"sequence": "UAGUGAGUCACCUUCUCUGAGAGACUUAACA", "pre-steady-state target cleavage rate": "0.137 ± 0.032"}
{"sequence": "UAGUGAGUCACCUUCCUCUGAGAGAUUAACA", "pre-steady-state target cleavage rate": "0.148 ± 0.019"}
{"sequence": "UAGUCUGUCACCUUCUCUGAGAGAUUUUCA", "pre-steady-state target cleavage rate": "0.12 ± 0.031"}
{"sequence": "UAGUGAGUCACCUUCUCUGAGAGAUUACCA", "pre-steady-state target cleavage rate": "0.251 ± 0.05"}
{"sequence": "UAGUGACAGAACCUUCUCUGAGAGAUUAACA", "pre-steady-state target cleavage rate": "0.0771 ± 0.01"}
{"sequence": "UAGUCUGUCACCUACUCUGAGAGAAUAACA", "pre-steady-state target cleavage rate": "0.0882 ± 0.017"}
{"sequence": "UAGUCUGUCACCUUCUCUGAGAGAUUGACA", "pre-steady-state target cleavage rate": "0.246 ± 0.044"}
{"sequence": "UAGUGUGUCACCUUUCUCUGAGAGAUUAACA", "pre-steady-state target cleavage rate": "0.187 ± 0.016"}
{"sequence": "UAGUGAGUCACCUUCUCUGAGAGAUUAUCA", "pre-steady-state target cleavage rate": "0.197 ± 0.037"}
{"sequence": "UAGUGACACACCAUCUCUGAGAGAUUAUGA", "pre-steady-state target cleavage rate": "0.00752 ± 0.0041"}
{"sequence": "UAGUGUGUCACCUUCUCUGAGAGAUUCAACA", "pre-steady-state target cleavage rate": "0.219 ± 0.038"}
